The source of these data is PubChem BioAssay (NCATS).

Inconclusive results are not listed. Entries that show only a call come without a potency. Calls of active or inactive are those of the source. Calls come from the whole dose curve; as a rule, active = well fitted inhibition curve with a large enough effect; inconclusive = small, poorly fitted or top-dose-only effect; inactive = flat fitted curve, though single readings scatter. *1 amine or outer side, *2 acyl side, *3 side chain or, on linkers, in order; H or OH if unused. Where a SMILES comes first, the peptide text is derived from it. Bridges are numbered along the chain shown (N, C = ends). [ ]: non-standard residue; d: D form. The star is where a group is joined. ξ: configuration not given here. AFC = O=c1cc(C(F)(F)F)c2ccc(N*)cc2o1; ξPhe(βξ-Me) = CC(c1ccccc1)C(N)C(=O)O; X6 = O=C(CCC[*:2])[*:1]; GABA = NCCCC(=O)O

Sequence of Calcium and integrin-binding protein 1 (Homo sapiens) (Q99828 whole entry, looked up): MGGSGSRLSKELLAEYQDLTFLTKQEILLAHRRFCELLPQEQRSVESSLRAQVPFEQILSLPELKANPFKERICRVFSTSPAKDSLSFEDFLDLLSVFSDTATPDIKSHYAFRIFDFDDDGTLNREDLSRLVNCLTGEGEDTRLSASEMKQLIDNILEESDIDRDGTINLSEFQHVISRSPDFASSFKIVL

This assay concerns the target Calcium and integrin-binding protein 1 (Homo sapiens) (UniProt Q99828). Briefly: Primary qHTS for Identification of Calcium Integrin Binding Protein 1 (CIB1) Competitor (AID 1508620). Note: top concentration of the series differs between compounds. Conditions: CIB1-GST / FITC-alphaIIb peptide fluorescence polarization; series mostly up to 57.7 µM. A digest of the protocol: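 Fluorescence polarization competition: GST-tagged CIB1 (1 uM final) preincubated with compound 15 min at room temperature, then FITC-labelled alphaIIb peptide (100 nM final) added. After 15 min at room temperature, polarization read at Ex 480/Em 540.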
Background: Quantitative high-throughput screening tests each substance at several concentrations.
As for `CCOc1c2c(c(OCC)c3ccccc13)C(=O)N(c1ccc(CC(=O)NS(=O)(=O)c3ccccc3)cc1)C2`, the Potency result was “inactive”.

On to `CC(C)CC1NC(=O)C(C(C)c2ccccc2)NC(=O)C(C(C)C)NC(=O)C(C)NC(=O)CCCNC(=O)C(Cc2c[nH]c3ccccc23)NC(=O)C(C)NC1=O` (stereo not drawn) (cyclo([GABA]AV[ξPhe(βξ-Me)]LAW); configuration not given here), for which the Potency entry is “inactive”.

For the compound `CC[C@H](C)[C@@H]1NC(=O)[C@H](Cc2ccc(OC)cc2)NC(=O)CCCSC[C@@H](C(=O)N2CCC[C@H]2C(=O)N[C@@H](CC(C)C)C(=O)NCC(N)=O)NC(=O)[C@H](CC(N)=O)NC(=O)[C@H](CCC(N)=O)NC1=O` (Y(Me)IQNCPLG-NH2; linker N-5 via X6), the Potency entry was “inactive”.

For `CO/N=C(/C(=O)N[C@@H]1C(=O)N2C(C(=O)O)=C(CSC(=O)c3ccco3)CS[C@H]12)c1csc(N)n1`, the Potency result was “inactive”.

For the compound `C=CC(C)(O)CC/C=C(\C)C(=O)OC1CC2(C(=O)O)CCC3(C)C(=CCC4C5(C)CCC(OC6OC(COC7OCC(O)C(O)C7O)C(O)C(OC7OCC(O)C(O)C7O)C6OC6OC(CO)C(O)C(O)C6OC6OCC(O)C(O)C6O)C(C)(C)C5CCC43C)C2CC1(C)C` (configuration not stated), the activity change, negative = inhibition is -4.39% [at 12.4 µM] (inactive).

For the compound `CC(=O)N[C@H]1CCN(c2ccc(C3=NOC(CN[S+](=O)([O-])C(C)C)C3)cc2F)C1` (some centres not stated), the Potency result was “inactive”.

`CC1(C)CC2C3=CCC4C5(C)CCC(OC6OC(CO)C(O)C(OC7OC(CO)C(O)C(OC8OC(CO)C(O)C(OC9OC(COC%10OC(CO)C(O)C(O)C%10O)C(O)C(O)C9O)C8O)C7O)C6O)C(C)(C)C5CCC4(C)C3(C)CCC2(C(=O)O)CC1O` (configuration not stated): the activity change, negative = inhibition was 1.69% [at 12.4 µM] (inactive).

Consider `O=c1ccn([C@@H]2O[C@H](CO)[C@@H](O)[C@H]2O)c(=O)[nH]1`, for which the Potency result was “inactive”.

With `CC(C)CC(=O)n1cc(C(N)=O)c(=O)cc1C(O)c1ccccc1` (configuration not stated), the Potency entry is “inactive”.

As for `NC(=O)c1ccc(OCC2NC(=O)C3CCCN3C2=O)cc1` (configuration not stated), the Potency result was “inactive”.

Regarding `CC(=O)O[C@@H]1C[C@]2(C)[C@@]3(CCC4[C@@]5(C)CC[C@H](O[C@@H]6O[C@H](C(=O)O)[C@@H](O)[C@H](O[C@@H]7O[C@H](CO)[C@H](O)[C@H](O)[C@H]7O[C@@H]7O[C@@H](C)[C@H](O)[C@@H](O)[C@H]7O[C@@H]7OC[C@](O)(CO)[C@H]7O)[C@H]6O[C@@H]6O[C@H](CO)[C@H](O)[C@H](O)[C@H]6O)C(C)(C)C5CC[C@]42C)O[C@@H](O)[C@]12C3CC(C)(C)[C@@H](OC(=O)/C=C/c1ccc(O)c(O)c1)[C@@H]2OC(=O)/C=C/c1ccccc1` (some centres not stated), the activity change, negative = inhibition is 2.91% [at 12.4 µM] (inactive).

As to `CC(=O)OC[C@@]12[C@H](O)C[C@@H](C)[C@]3(C[C@@H](c4ccoc4)OC3=O)[C@H]1C[C@H](O)C[C@]21CO1`, the Potency entry was “inactive”.

`COCCCNCC1COc2ccccc2O1` (configuration not stated): the Potency entry was “inactive”.

`CC(CCC1(O)OC2CC3C4CCC5CC(O[C@@H]6O[C@H](CO)[C@@H](O)[C@H](O)[C@H]6O[C@@H]6OC[C@@H](O)[C@H](O)[C@H]6O)C(O)CC5(C)C4CCC3(C)C2C1C)CO[C@@H]1O[C@H](CO)[C@@H](O)[C@H](O)[C@H]1O` (some centres not stated): the Potency entry is “inactive”.

Take `CC(=O)N[C@@H](CC(C)C)C(=O)N[C@@H](CCC(=O)O)C(=O)N[C@@H](CCC(=O)O)C(=O)N[C@@H](CC(=O)O)C(=O)Nc1ccc2c(C(F)(F)F)cc(=O)oc2c1` (Ac-LEED-{AFC}): the Potency result is “inactive”.

With `C=C1C(O[C@@H]2O[C@H](CO)[C@@H](O)[C@H](O)[C@@H]2O)CC2C(C)(C)C(O)CCC2(C)C1CC/C(C)=C\CO` (some centres not stated), the Potency result was “inactive”.

As for `COCC(=O)N1CCc2cc(-c3csc(NC(=O)c4cc(OC)cc(OC)c4)n3)ccc21`, the Potency result was “inactive”.

`C=C1CC[C@H]2[C@@](C)(CCC[C@@]2(C)C(=O)O)[C@@H]1CCC(C)CCO` (some centres not stated): the Potency entry is “inactive”.

Consider `O=C(c1ccc(C#Cc2cccc(F)c2)cn1)N1CC2CC2C1` (configuration not stated), for which the Potency entry is “inactive”.

As for `COC(=O)C1=COC(OC2OC(CO)C(O)C(O)C2O)C2C1CC(OC(=O)C(O)CC(=O)O)C2C` (configuration not stated), the Potency entry was “inactive”.

`CNC(=O)c1ccc(Nc2ncc(C(F)(F)F)c(NCc3nccnc3N(C)S(C)(=O)=O)n2)cc1`: the Potency result was “inactive”.

In the case of `COC(=O)C1=CO[C@@H](O[C@@H]2O[C@H](CO)[C@@H](O)[C@H](O)[C@H]2O)[C@@H]2[C@@](C)(O)[C@@H](O)C[C@]12O`, the Potency result is “inactive”.

As to `CCn1nnnc1NCc1ccc(C(C)C)cc1`, the Potency result is “inactive”.

`O=C1NCc2nc3ccccc3c(=O)n2C1Cc1c[nH]c2ccccc12` (configuration not stated): the Potency result is “inactive”.

Turning to `C[C@@H](OC(=O)/C=C/c1ccc(O)cc1)C1=C[C@]2(C=C[C@@H]3C(C(=O)O)=CO[C@@H](O[C@@H]4O[C@H](CO[C@@H]5O[C@H](CO)[C@@H](O)[C@H](O)[C@H]5O)[C@@H](O)[C@H](O)[C@H]4O)[C@@H]32)OC1=O`, the Potency entry was “inactive”.

In the case of `C=CC(C)(C)C12CC3C(=O)NC(Cc4cnc[nH]4)C(=O)N3C1Nc1ccccc12` (configuration not stated), the Potency result is “inactive”.

Turning to `C/C(=C/CO)CC[C@@H]1[C@@]2(C)CCC[C@](C)(C(=O)O)C2CC[C@@]1(C)O` (some centres not stated), the Potency result was “inactive”.
